This is an account of results in PubChem BioAssay (NCI).

Compounds without any hit were thinned out: in the full panel of roughly 83,000, 20% have a hit.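 Percent growth is the endpoint: 0 to 100 indicates growth inhibition (40 means 60% inhibition), 0 means no net growth, and negative values indicate cell death.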 Activity calls are given as the source filed them. Rule for the calls: active = growth percent below 10; inactive = the rest.

The subject of the assay is HL-60(TB) leukemia. Description: NCI-60 one-dose screen, 48 h (100 = growth as untreated, 0 = no growth, -100 = all killed). Particulars: 10 µM unless noted.
On to `COc1ccc(-c2nn(-c3ccc(NC(=O)Nc4cc(C(F)(F)F)cc(C(F)(F)F)c4)cc3)cc2-c2ccncc2)cc1Cl`, for which the growth is 4.01% (active). As for `C=CCNCCC#N`, the figure is 109% (inactive). As to `CC(C)(C)n1cc(-c2ccnc(NCCCNS(=O)(=O)c3cccc(F)c3)c2)c(-c2cccc(O)c2)n1`, the growth was 35.4% (inactive).

In the case of `CC(NC(=O)CCl)c1ccccc1` (stereo unspecified), the growth is 83.4% (inactive). With `CCCCCn1sc(=O)n(Cc2ccc(CNC(=O)OCc3ccc4c(Cl)cc(Cl)c(O)c4n3)cc2)c1=O`, the growth was 63.5% (inactive). The value for `O=C(S)CNC(=O)c1ccccc1` was 91% (inactive).

On to `C=C1C(=O)O[C@H]2[C@H]1CC/C(COC(=O)NCCc1ccc(Br)cc1)=C\CC[C@@]1(C)O[C@@H]21`, for which the growth was -14% (active).

As to `COc1ccc(C(=O)NC(=O)Nc2ccc3c(c2)NC(=O)/C3=C\c2[nH]c(C)c(CCC(=O)O)c2C)c(F)c1`, the growth is 43.2% (inactive). The value for `O=C(Nc1ccccc1OC(=O)c1ccccc1)c1ccccc1` was 0.315% (active); that for `O=C1c2ccccc2C(=O)c2c(N=Nc3sc(=O)[nH]c3S)cccc21` was 111% (inactive); that for `CC[C@]12C=CCN3CC[C@@]4(c5ccc(OC)cc5N(C)[C@H]4[C@@](O)(C(=O)OC)[C@@H]1OC(=O)CCC(=O)O[C@H]1CC[C@H]4[C@@H]5CCC6=CC(=O)CC[C@@H]6[C@H]5CC[C@]14C)[C@@H]32` was -37.9% [100 µM] (active). Regarding `COc1cc2cc(Oc3ccc(NC(=O)Nc4cc(C(F)(F)F)cc(C(F)(F)F)c4)cc3)c(C)nc2cc1OCCN1CCCCC1`, the growth was -2.13% (active). Consider `CCN(CC)CCN1C(=O)c2c(c(C)c3c(oc4cc(OC)ccc43)c2C)C1=O`, for which the growth was 85.8% (inactive). Regarding `COc1ccc(-c2[nH]c3ccc(OC)cc3c2C=C(C#N)C#N)cc1`, the growth is -43.1% (active). Consider `CCC(=O)c1ccc(O)c(OC)c1`, for which the growth was 102% (inactive). As for `COC(=O)[C@]12CC[C@@H](C)[C@H](C)[C@@H]1C1=CC[C@@H]3[C@@]4(C)C[C@@H](O)[C@H](O)[C@@](C)(CO)[C@@H]4[C@H](O)C[C@@]3(C)[C@]1(C)CC2`, the figure is -27.4% (active); as for `Cc1ccc(C2NC(=S)N3C(c4ccc(C)cc4)NC(=S)N23)cc1` (stereo unspecified), -23.9% (active). The value for `CC/C=C\C[C@H](O)C/C=C1/C(=O)C=C[C@@H]1C/C=C\CCCCO` was 36.4% (inactive); that for `Cc1cccc2c1O/C(=C\c1ccc([N+](=O)[O-])o1)C2=O` was -25.7% (active); that for `CC(=O)Nc1cc(C(c2ccccc2)c2ccccc2)cc(C(c2ccccc2)c2ccccc2)c1C` was 53.1% (inactive). On to `Cc1cc(C)c(NC(=O)c2sc3nc4c(cc3c2N)CCCCCC4)c(C)c1`, for which the growth was -20.2% (active).

For the compound `CCCCCCCC(=O)SCC/C=C/[C@@H]1CC(=O)NCc2cccc(n2)C2=N[C@@](C)(CS2)C(=O)N[C@@H](C(C)C)C(=O)N1`, the growth was 24.7% (inactive). As for `COc1nc2c(c(=O)n1C)CN(c1ccccc1)C(=O)CN2C`, the figure is 93% [100 µM] (inactive); as for `CCCCCCCCCCN=C(N)N=C(N)N`, 1.55% (active). As for `Nc1ccccc1NC(=O)c1ccc(CSc2nc(N3CCOCC3)c3cccn3n2)cc1`, the figure is -19.4% (active); as for `COc1cccc(C2C3=C(COC3=O)N(CCO)c3cc4c(cc32)OCO4)c1` (stereo unspecified), -2.69% (active).

As for `Nc1ncnc2c1N=C(c1ccc(Cl)cc1)CC(c1cccc(Nc3ccnc4cc(Cl)ccc34)c1)N2` (stereo unspecified), the growth is 55.3% (inactive). In the case of `N#Cc1cccc(-c2nc3ccccn3c2NCCN2CCOCC2)c1`, the growth is 101% (inactive). The value for `N=C(N)c1ccc(-c2ccc(-c3ccc(Cl)cn3)s2)cc1` was -45.8% (active); that for `Cc1cc(NCCCNc2ccnc3cc(Cl)ccc23)nc(Nc2ccc(C(=O)N3CCCCC3)cc2)n1` was -63.2% (active); that for `C=CCN1C(=O)/C(=c2\sc3n(c2=O)C2C(NN=3)N(CC)C(=O)N2CC)c2ccccc21` (stereo unspecified) was -17.4% (active).

Consider `CNc1nc(NC2CCCC2)nc(Sc2ccc(OC)cc2)n1`, for which the growth is 2% [100 µM] (active). As for `CCCCOP(=O)(OCCCC)C(C(=O)OCC)C(CC(=O)OCC)C(=O)OCC` (stereo unspecified), the figure is 102% (inactive); as for `CN1CCN(CC(=O)Nc2nc(-c3cccc(NS(=O)(=O)c4cccc5c(N(C)C)cccc45)c3)cs2)CC1`, 23.3% (inactive). The value for `CCCCCCCc1n(Cc2ccc3ccccc3c2)c2ccccc2[n+]1Cc1ccc2ccccc2c1` was -63.7% (active). Turning to `Cc1cc(-c2ccc(N(C)C)cc2)c2sc(=O)[nH]c2n1`, the growth was 14.3% (inactive).
